Reference: the supplement of paper PMC7411054
Structures can show the parent of a compound that is named as a salt.

Columns and labels:
Experiment in all cases: lowest phenotypically active concentration; higher = less potent
Details in all cases: treatment time: 24 h
A549-TP53BP1-CLTA = test system: A549-TP53BP1-CLTA
Method in brief: (§1)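 Four wells per concentration (0.3, 1, 3 or 9 µM) were treated for 24 h in each of fifteen gene-edited reporter lines from A549, HepG2 and WPMY1 cells, then imaged live. After normalising live-cell features to solvent control wells, deviation was defined as ≥3 of 4 wells lying past the 95th percentile of control Euclidean distances. Reproducibility was defined as a median replicate Pearson correlation above the 95th percentile of non-replicates. Both had to hold for phenotypic activity.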

HepG2-CANX-COX4 = test system: HepG2-CANX-COX4
Method in brief: as §1

HepG2-GM130-SQSTM1 = test system: HepG2-GM130-SQSTM1
Method in brief: as §1

HepG2-TP53BP1-CLTA = test system: HepG2-TP53BP1-CLTA
Method in brief: as §1

HepG2-TUBA1B-RELA = test system: HepG2-TUBA1B-RELA
Method in brief: as §1

WPMY1-ACTB-RAB5A = test system: WPMY1-ACTB-RAB5A
Method in brief: as §1

WPMY1-CANX-COX4 = test system: WPMY1-CANX-COX4
Method in brief: as §1

WPMY1-TP53BP1-CLTA = test system: WPMY1-TP53BP1-CLTA
Method in brief: as §1

WPMY1-TUBA1B-RELA = test system: WPMY1-TUBA1B-RELA
Method in brief: as §1

For `CCC(C)(C)C(=O)O[C@H]1C[C@@H](C)C=C2C=C[C@H](C)[C@H](CC[C@@H]3C[C@@H](O)CC(=O)O3)[C@H]21` [Simvastatin], the “lowest phenotypically active concentration” value (A549-TP53BP1-CLTA) was 9 µM, the “lowest phenotypically active concentration” value (HepG2-CANX-COX4) was 1 µM and the “lowest phenotypically active concentration” value (HepG2-GM130-SQSTM1) was 1 µM. The “lowest phenotypically active concentration” value (HepG2-TP53BP1-CLTA) was 3 µM, the “lowest phenotypically active concentration” value (HepG2-TUBA1B-RELA) was 1 µM and the “lowest phenotypically active concentration” value (WPMY1-ACTB-RAB5A) was no more than 0.3 µM. The “lowest phenotypically active concentration” value (WPMY1-CANX-COX4) was 1 µM, the “lowest phenotypically active concentration” value (WPMY1-TP53BP1-CLTA) was 3 µM and the “lowest phenotypically active concentration” value (WPMY1-TUBA1B-RELA) was 3 µM.
For `CCOC(=O)c1c2c3c(cccc3[nH]c1=O)C(=O)c1ccccc1-2`, the “lowest phenotypically active concentration” value (HepG2-TP53BP1-CLTA) was no more than 0.3 µM.
`CN1c2ccc([N+](=O)[O-])cc2N=C(c2ccc(C(=O)O)cc2)c2cc3c(cc21)C(C)(C)CCC3(C)C` was tested, and the “lowest phenotypically active concentration” value (HepG2-TUBA1B-RELA) was 9 µM.
`COc1cc2c(cc1OC)-c1c/c(=N/c3c(C)cc(C)cc3C)n(C)c(=O)n1CC2` [Trequinsin hydrochloride] was tested, and the “lowest phenotypically active concentration” value (HepG2-CANX-COX4) was 9 µM, the “lowest phenotypically active concentration” value (WPMY1-ACTB-RAB5A) was 9 µM and the “lowest phenotypically active concentration” value (WPMY1-CANX-COX4) was 9 µM. For the same compound, the “lowest phenotypically active concentration” value (WPMY1-TP53BP1-CLTA) was 9 µM and the “lowest phenotypically active concentration” value (WPMY1-TUBA1B-RELA) was 9 µM.
For `O=S(=O)(c1cccc2cnccc12)N1CCNCC1`, the “lowest phenotypically active concentration” value (A549-TP53BP1-CLTA) was 9 µM, the “lowest phenotypically active concentration” value (HepG2-CANX-COX4) was 3 µM and the “lowest phenotypically active concentration” value (HepG2-GM130-SQSTM1) was 3 µM. The “lowest phenotypically active concentration” value (HepG2-TP53BP1-CLTA) was 9 µM, the “lowest phenotypically active concentration” value (HepG2-TUBA1B-RELA) was 3 µM and the “lowest phenotypically active concentration” value (WPMY1-ACTB-RAB5A) was 9 µM. For the same compound, the “lowest phenotypically active concentration” value (WPMY1-CANX-COX4) was 9 µM, the “lowest phenotypically active concentration” value (WPMY1-TP53BP1-CLTA) was 9 µM and the “lowest phenotypically active concentration” value (WPMY1-TUBA1B-RELA) was 3 µM.
In the case of `Cn1cc(-c2cnc3ccc4ccc(CS(=O)(=O)NCc5ccccn5)cc4c(=O)c3c2)cn1`, the “lowest phenotypically active concentration” value (WPMY1-CANX-COX4) is reported as 3 µM.
With `Nc1cc(N)c(N)cc1N` [FAK Inhibitor 14] the “lowest phenotypically active concentration” value (HepG2-TP53BP1-CLTA) was 9 µM, the “lowest phenotypically active concentration” value (HepG2-TUBA1B-RELA) was 3 µM and the “lowest phenotypically active concentration” value (WPMY1-ACTB-RAB5A) was 3 µM. The “lowest phenotypically active concentration” value (WPMY1-CANX-COX4) was 9 µM, the “lowest phenotypically active concentration” value (WPMY1-TP53BP1-CLTA) was 9 µM and the “lowest phenotypically active concentration” value (WPMY1-TUBA1B-RELA) was 1 µM.
For `Fc1ccccc1Nc1nc2nonc2nc1Nc1ccccc1F`, the “lowest phenotypically active concentration” value (HepG2-TP53BP1-CLTA) was 9 µM, the “lowest phenotypically active concentration” value (HepG2-TUBA1B-RELA) was 9 µM and the “lowest phenotypically active concentration” value (WPMY1-ACTB-RAB5A) was 9 µM. The “lowest phenotypically active concentration” value (WPMY1-CANX-COX4) was 9 µM.
With `CC1CNCCN1S(=O)(=O)c1cccc2cnccc12` (configuration not stated) [H-7 dihydrochloride] the “lowest phenotypically active concentration” value (HepG2-CANX-COX4) was 9 µM, the “lowest phenotypically active concentration” value (HepG2-GM130-SQSTM1) was 9 µM and the “lowest phenotypically active concentration” value (HepG2-TUBA1B-RELA) was 9 µM. For the same compound, the “lowest phenotypically active concentration” value (WPMY1-ACTB-RAB5A) was 9 µM, the “lowest phenotypically active concentration” value (WPMY1-CANX-COX4) was 9 µM and the “lowest phenotypically active concentration” value (WPMY1-TUBA1B-RELA) was 9 µM.
